The record followed here is PubChem BioAssay (NCATS).

Results filed as inconclusive are left out. Calls of active or inactive are those of the source. Unless noted, the call rests on the fitted dose curve; in most records, active means well fitted curve in the direction sought with a large enough effect; inconclusive means small, poorly fitted or top-dose-only effect, or another doubt; inactive means no such curve, though single readings can be large; an effect the other way counts as inactive or inconclusive.

A short description of experiment [1]: qHTS assay for small molecule antagonists of peroxisome proliferator-activated receptor delta signaling (AID 588535).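 Further: cells co-treated with a PPAR-delta agonist as stimulator during compound exposure.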 The settings on record: HEK293T PPARd-UAS-bla, beta-lactamase FRET ratio, 18 h; 460 nm channel. The procedure, abridged:
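Cells were seeded at 4000 per well in assay medium containing 2% charcoal/dextran FBS and held 5 hrs at 37 C. Compounds were then added for 18 hrs. CCF4 substrate was applied for 2 hrs at room temperature before fluorescence reading.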
(In general: Quantitative high-throughput screening tests each substance at several concentrations.)

In experiment [2] the target is Peroxisome proliferator-activated receptor gamma (Homo sapiens) (UniProt P37231). The experiment in a line: qHTS assay for small molecule agonists of peroxisome proliferator-activated receptor gamma signaling (AID 588536; active means well fitted curve in the direction sought with a large enough effect in the signal ratio, with a control signal flat, not every such curve was filed as active; the % refers to the signal ratio;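 further: 0% = DMSO basal wells and 100% = rosiglitazone at 2 µM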). Particulars: HEK293 PPARg-UAS-bla, beta-lactamase ratio, 16 h, percent of rosiglitazone response, DMSO as zero; series mostly up to 76.7 µM. The procedure, abridged:
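PPAR-gamma-UAS-bla HEK293 cells in medium with 1% charcoal/dextran-treated FBS were exposed to compounds for 16 h at 37 C. Beta-lactamase activity was read with CCF4 substrate (405 nm excitation, 460/530 nm emission).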

The target is the same in experiment [3]. Kind of experiment: qHTS assay for small molecule antagonists of peroxisome proliferator-activated receptor gamma signaling (AID 588537; active means well fitted inhibition curve with a large enough effect in the signal ratio, with a control signal flat, not every such curve was filed as active; the % refers to the signal ratio;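 further: reporter cells co-stimulated with 50 nM rosiglitazone agonist during compound treatment; % of control where 0% means no effect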). Particulars: HEK293 PPARg-UAS-bla, beta-lactamase ratio, antagonist mode; series mostly up to 76.8 µM. The procedure, abridged:
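Step one: plate 3000 HEK293 UAS-bla cells per well in medium with 1% stripped serum and hold 6-6.5 h at 37 C. Step two: add compound and 50 nM agonist for 16 h. Step three: CCF4 loading, fluorescence read.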

In experiment [4] the target is Vitamin D3 receptor (Homo sapiens) (UniProt P11473). Kind of experiment: qHTS assay for small molecule antagonists of vitamin D receptor signaling (AID 588541; calls by dose curve;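 further: receptor activated by calcitriol during compound treatment; on the % scale 0 is the no-effect control and ±100 the full control effect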). Particulars: HEK293T VDR-UAS-bla, beta-lactamase ratio, antagonist mode; series mostly up to 76.7 µM. The procedure, abridged: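 VDR-UAS-bla HEK293T cells in 2% charcoal-stripped FBS were stimulated with 1-alpha,25-dihydroxyvitamin D3 (3 nM final) plus compound for 16 h at 37 C. The beta-lactamase CCF4 readout was normalized to 50 nM agonist and DMSO, and Hill fits gave IC50.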
Vitamin D3 receptor (Homo sapiens), sequence (P11473 whole entry, looked up): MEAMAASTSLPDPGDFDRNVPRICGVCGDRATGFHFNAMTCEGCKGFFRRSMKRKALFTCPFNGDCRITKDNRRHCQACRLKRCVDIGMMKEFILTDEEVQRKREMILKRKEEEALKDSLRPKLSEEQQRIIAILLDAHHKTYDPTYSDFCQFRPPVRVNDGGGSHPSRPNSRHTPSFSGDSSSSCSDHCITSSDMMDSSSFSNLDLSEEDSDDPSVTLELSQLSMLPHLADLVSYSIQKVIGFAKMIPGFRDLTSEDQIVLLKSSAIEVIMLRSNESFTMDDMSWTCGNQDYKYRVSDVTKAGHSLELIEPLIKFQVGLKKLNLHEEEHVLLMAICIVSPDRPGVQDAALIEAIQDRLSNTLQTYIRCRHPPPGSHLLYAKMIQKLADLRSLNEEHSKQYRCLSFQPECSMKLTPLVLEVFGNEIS

For experiment [5] the target is unchanged. The experiment in a line: qHTS assay for small molecule agonists of vitamin D receptor signaling (AID 588543; calls by dose curve;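 further: 0% = DMSO basal and 100% = reference agonist control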). Particulars: HEK293T VDR-UAS-bla, beta-lactamase ratio, 16 h; series mostly up to 76.8 µM. Summed up: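 β-lactamase reporter, VDR-UAS-bla HEK293T, agonist mode. Cells plated 5 h at 37 °C, compound titration 16 h at 37 °C, CCF4 dye 2 h RT, ratio 460/530 nm. Hill fit → EC50, efficacy vs 50 nM 1α,25-(OH)2D3.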

Experiment [6] can be described thus: qHTS assay for small molecule agonists of retinoid X receptor alpha signaling (AID 588544; calls by dose curve;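 on activation: 0% = DMSO basal wells and 100% = reference agonist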). Particulars: HEK293T RXRa-UAS-bla, beta-lactamase reporter, 18 h; 530 nm emission.
Experiment [7] addresses Thyroid hormone receptor beta (Homo sapiens) (UniProt P10828). The experiment in a line: qHTS assay for small molecule agonists of thyroid hormone receptor beta signaling (AID 588545; calls by dose curve). The settings on record: TR-UAS-bla GripTite HEK 293, beta-lactamase ratio, agonist mode, 18 h; series mostly up to 76.7 µM. Summed up:
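Cells (2500/well) were seeded, incubated 4 hrs at 37 C, dosed with a compound series, incubated 18 hrs, loaded with CCF4 dye for 2 hrs at RT, then read for fluorescence. Data were scaled between DMSO (0%) and 10 nM T3 (100%).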

The nature of experiment [8]: qHTS assay for small molecule antagonists of retinoid X receptor alpha signaling (AID 588546; active means well fitted inhibition curve with a large enough effect in the signal ratio, with a control signal flat, not every such curve was filed as active; the % refers to the signal ratio;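 further: cells stimulated with 9-cis-retinoic acid as agonist; on the % scale 0 is the no-effect control and ±100 the full control effect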). Particulars: HEK293T RXRa-UAS-bla, beta-lactamase ratio, antagonist mode; measured here: W530 green channel, cytotoxicity proxy. The procedure, abridged:
(§1)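 Beta-lactamase reporter inhibition, read as CCF4 fluorescence ratio (ex 405, em 460/530 nm) after 2 h at RT. HEK293T UAS-bla cells, 2500/well, were stimulated with 9-cis-RA at 500 or 100 nM final alongside test compound for 18 h at 37 C.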

Experiment [9] concerns the target Retinoic acid receptor RXR-alpha (Homo sapiens) (UniProt P19793). The description is as above. Particulars: HEK293T RXRa-UAS-bla, beta-lactamase ratio, antagonist mode. The procedure, abridged:
as §1

Experiment [10] in a line: qHTS assay for small molecule activators of the nuclear factor-kappa B (NF-kB) signaling pathway (AID 651749; active means well fitted activation curve with a large enough effect in the signal ratio; the % refers to the signal ratio; further: % of control where 0% means no effect). The settings on record: NF-kB-bla ME-180 cells, beta-lactamase FRET ratio, 16 h; activation: stronger effect = higher value. The procedure, abridged: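 Incubation lasted 16 hr at 37C in 5% CO2 after 23 nL compound addition to ME-180 NF-kB-bla cells. Activation appears as beta-lactamase-mediated FRET loss.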

Experiment [11] is described as follows: qHTS assay for environmental chemicals that activate the Aryl hydrocarbon Receptor (AhR) signaling pathway (AID 651777). Further: % of control where 0% means no effect; nearly all actives have a fitted effect of over 15% in size. Particulars: 1A2-DRE human hepatoma cells, luciferase, 24 h; activation: stronger effect = higher value. Summed up: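 Human hepatoma 1A2-DRE cells stably carrying a DRE/CYP1A2 promoter–luciferase reporter, 1,200 cells/well, exposed to compound 24 hr at 37 C. Luciferase read by One-Glo luminescence after 30 min at room temperature; increased signal marks AhR activation.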

Experiment [12] deals with Peroxisome proliferator-activated receptor alpha (Homo sapiens) (UniProt Q07869). The experiment in a line: qHTS assay for small molecule agonists of the peroxisome proliferator-activated receptor alpha (PPARalpha) signaling pathway (AID 651778). Further: % of control where 0% means no effect. Particulars: PathHunter PPARalpha complementation, chemiluminescence, 6 h; max response: stronger effect = higher value. The procedure, abridged: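 Enzyme-fragment complementation assay in which ligand-bound PPARalpha translocates and forms an active enzyme that generates chemiluminescence. Cells were plated overnight, exposed to compound for 6 hr at 37 C, and then given detection reagent for 60 min at room temperature.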
Peroxisome proliferator-activated receptor alpha (Homo sapiens), sequence (Q07869 whole entry, looked up, the tested form may be a part): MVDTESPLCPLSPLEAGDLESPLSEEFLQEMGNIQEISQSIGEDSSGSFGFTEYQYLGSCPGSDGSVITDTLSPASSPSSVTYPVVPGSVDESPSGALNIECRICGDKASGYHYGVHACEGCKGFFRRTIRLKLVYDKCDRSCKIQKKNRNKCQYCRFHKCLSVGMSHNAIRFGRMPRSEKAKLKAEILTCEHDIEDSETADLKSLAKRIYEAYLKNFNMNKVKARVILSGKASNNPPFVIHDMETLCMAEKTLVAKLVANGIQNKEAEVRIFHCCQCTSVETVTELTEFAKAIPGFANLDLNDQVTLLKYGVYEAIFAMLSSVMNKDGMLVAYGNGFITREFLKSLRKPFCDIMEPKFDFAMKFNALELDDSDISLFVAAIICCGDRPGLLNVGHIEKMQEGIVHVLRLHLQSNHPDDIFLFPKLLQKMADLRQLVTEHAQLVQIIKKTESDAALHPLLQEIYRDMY

Experiment [13] is described as follows: qHTS assay for small molecule agonists of the antioxidant response element (ARE) signaling pathway measured by Nrf2-dependant transcriptional activity (AID 720636; active means well fitted curve in the direction sought with a large enough effect in the repeat runs; an effect the other way counts as inactive or inconclusive; further: % of control where 0% means no effect). Particulars: ARE-luc HepG2, Nrf2 luciferase reporter, 16 h; series mostly up to 92.4 µM. Summed up: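 ARE-luc HepG2 cells carrying an Nrf2-responsive luciferase reporter, in medium with 1% dialyzed FBS, exposed to compound for 16 hr at 37 C, 5% CO2. Luminescence read 30 min after ONE-Glo addition.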

Experiment [14] in a line: qHTS assay for cell viability of HEK293 cells (AID 743288). Further: nearly all actives have a fitted effect of over 50% in size. Further: potency means the concentration at half of the fitted maximal effect. On max response: on the % scale 0 is the no-effect control and ±100 the full control effect. Particulars: ATP luminescence (CellTiter-Glo), 18 h; max response: stronger effect = lower value. The procedure, abridged:
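Environmental chemicals tested in qHTS format against parental HEK293 cells; 18 h treatment, 37 C; read-out ATP luminescence (CellTiter-Glo), 30 min RT development.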

Experiment [15] in a line: qHTS assay for cell viability of the p53RE-bla HCT-116 cell line (AID 743292). Further: nearly all actives have a fitted effect of over 55% in size. Further: potency means the concentration at half of the fitted maximal effect. The settings on record: p53RE-bla HCT-116 viability, ATP luminescence, 16 h; series mostly up to 95 µM. The procedure, abridged:
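CellSensor p53RE-bla HCT-116 cells (4,000/well) pre-incubated 5 h at 37 C, then exposed to compounds in DMSO for 16 h at 37 C. Viability read as ATP content by CellTiter-Glo luminescence after 30 min at room temperature.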

Experiment [16] has as its target Nuclear receptor subfamily 1 group I member 2 (Rattus norvegicus) (UniProt Q9R1A7). The experiment in a line: qHTS assay for small molecule activators of the rat pregnane X receptor (rPXR) signaling pathway (AID 651751; call rule not given here; further: 0% is about no effect). The settings on record: rPXR reporter cells, luciferase (One-Glo), 24 h.
Experiment [17] can be described thus: qHTS assay for small molecule activators of the human pregnane X receptor (PXR) signaling pathway (AID 720659; call rule not given here; further: 0% is about no effect). Particulars: DPX-2 HepG2 CYP3A4-luciferase, 24 h; series mostly up to 92.3 µM.
Experiment [18] has as its target Retinoic acid receptor RXR-alpha (Homo sapiens) (UniProt P19793). Kind of experiment: qHTS assay for small molecule agonists of retinoid X receptor alpha signaling (AID 588544).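 On activation: 0% = DMSO basal wells and 100% = reference agonist.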 The settings on record: HEK293T RXRa-UAS-bla, beta-lactamase reporter, 18 h; series mostly up to 76.7 µM.
Experiment [19] is described as follows: qHTS assay for small molecule activators of the p53 signaling pathway (AID 651743; active means well fitted activation curve with a large enough effect in the signal ratio, not every such curve was filed as active; the % refers to the signal ratio; further: % of control where 0% means no effect). The settings on record: HCT-116 p53RE-bla, beta-lactamase FRET ratio, 16 h; activation: stronger effect = higher value. The procedure, abridged: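 HCT-116 p53RE-bla, 4,000 cells/well; 5 h settle; cpd/DMSO 16 h, 37 C; LiveBLAzer B/G 2 h RT; fluorescence intensity.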
Experiment [20] is described as follows: qHTS assay for small molecule agonists of the antioxidant response element (ARE) signaling pathway measured by Nrf2-dependant transcriptional activity - cell viability counter screen (AID 720653; active means well fitted curve in the direction sought with a large enough effect in the repeat runs; an effect the other way counts as inactive or inconclusive; further: on the % scale 0 is the no-effect control and ±100 the full control effect). The settings on record: ARE-bla HepG2 viability, CellTiter-Glo ATP luminescence, 16 h; max response: stronger effect = lower value. The procedure, abridged:
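ARE-bla HepG2 cells treated with compounds for 16 h at 37C; this counter screen measures viability as intracellular ATP by CellTiter-Glo luminescence after 30 min at room temperature.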

Peroxisome proliferator-activated receptor gamma (Homo sapiens), sequence (P37231 whole entry, looked up): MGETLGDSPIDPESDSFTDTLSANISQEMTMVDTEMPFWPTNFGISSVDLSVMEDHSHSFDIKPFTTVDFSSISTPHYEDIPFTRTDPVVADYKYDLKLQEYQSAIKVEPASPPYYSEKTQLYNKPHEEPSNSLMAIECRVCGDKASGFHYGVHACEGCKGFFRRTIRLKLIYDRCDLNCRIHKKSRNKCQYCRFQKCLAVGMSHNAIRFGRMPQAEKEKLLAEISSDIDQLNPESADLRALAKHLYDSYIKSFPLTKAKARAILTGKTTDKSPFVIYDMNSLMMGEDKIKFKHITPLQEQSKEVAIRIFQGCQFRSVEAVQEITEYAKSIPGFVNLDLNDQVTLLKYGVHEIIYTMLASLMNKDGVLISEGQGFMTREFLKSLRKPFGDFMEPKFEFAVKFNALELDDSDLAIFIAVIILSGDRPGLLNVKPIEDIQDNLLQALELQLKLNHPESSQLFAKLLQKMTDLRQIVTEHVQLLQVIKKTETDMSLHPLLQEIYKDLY
Nuclear receptor subfamily 1 group I member 2 (Rattus norvegicus), sequence (Q9R1A7 whole entry, looked up): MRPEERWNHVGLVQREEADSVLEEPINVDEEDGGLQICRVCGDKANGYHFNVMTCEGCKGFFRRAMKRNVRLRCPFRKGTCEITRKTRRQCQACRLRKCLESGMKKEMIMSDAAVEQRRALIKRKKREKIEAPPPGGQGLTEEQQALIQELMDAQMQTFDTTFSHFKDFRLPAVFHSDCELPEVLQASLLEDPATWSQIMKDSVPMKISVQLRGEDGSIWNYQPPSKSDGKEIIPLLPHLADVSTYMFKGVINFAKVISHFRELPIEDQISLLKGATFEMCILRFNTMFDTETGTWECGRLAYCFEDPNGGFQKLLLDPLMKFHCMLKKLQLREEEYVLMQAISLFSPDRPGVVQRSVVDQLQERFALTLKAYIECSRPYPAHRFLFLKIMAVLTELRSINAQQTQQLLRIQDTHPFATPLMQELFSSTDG
Retinoic acid receptor RXR-alpha (Homo sapiens), sequence (P19793 whole entry, looked up): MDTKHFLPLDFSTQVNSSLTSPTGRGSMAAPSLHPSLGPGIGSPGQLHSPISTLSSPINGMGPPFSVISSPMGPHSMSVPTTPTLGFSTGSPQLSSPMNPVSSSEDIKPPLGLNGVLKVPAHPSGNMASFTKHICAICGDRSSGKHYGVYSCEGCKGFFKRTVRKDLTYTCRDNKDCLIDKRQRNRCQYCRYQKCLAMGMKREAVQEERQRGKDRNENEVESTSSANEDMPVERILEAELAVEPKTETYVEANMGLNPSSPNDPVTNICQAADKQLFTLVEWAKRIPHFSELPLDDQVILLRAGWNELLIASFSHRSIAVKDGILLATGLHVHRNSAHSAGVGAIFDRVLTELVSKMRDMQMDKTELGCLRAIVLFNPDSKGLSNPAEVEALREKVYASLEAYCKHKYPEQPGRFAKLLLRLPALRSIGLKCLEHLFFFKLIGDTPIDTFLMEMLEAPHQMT
Thyroid hormone receptor beta (Homo sapiens), sequence (P10828 whole entry, looked up): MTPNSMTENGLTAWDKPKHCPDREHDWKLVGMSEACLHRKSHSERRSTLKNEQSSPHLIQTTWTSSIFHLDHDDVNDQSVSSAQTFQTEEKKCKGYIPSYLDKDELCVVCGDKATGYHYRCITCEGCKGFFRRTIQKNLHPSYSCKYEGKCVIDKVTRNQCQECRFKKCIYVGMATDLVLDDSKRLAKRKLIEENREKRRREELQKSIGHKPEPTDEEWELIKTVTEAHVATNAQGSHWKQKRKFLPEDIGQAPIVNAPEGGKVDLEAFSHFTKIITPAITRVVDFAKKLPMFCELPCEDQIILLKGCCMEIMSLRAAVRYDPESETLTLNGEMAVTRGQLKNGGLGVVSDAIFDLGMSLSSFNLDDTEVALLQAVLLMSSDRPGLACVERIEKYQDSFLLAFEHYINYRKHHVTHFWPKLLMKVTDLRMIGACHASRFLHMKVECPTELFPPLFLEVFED

For `O=S(=O)(O)c1ccc(N=Nc2cc(S(=O)(=O)O)c3ccccc3c2O)c2ccccc12`, the max response in experiment [1] is 26.6%; in experiment [6], -24.8%; in experiment [8] it was 4.4%; in [9], 4.36% (inactive); in experiment [12], -9.4% (inactive); in experiment [16], -7.09% (inactive). Besides, the outcome in experiment [2], in experiment [5] and in experiment [17] was inactive. The Potency result in [3], in experiment [4], in experiment [7] and in experiment [13] was “inactive” throughout. The activation was 0.356% (inactive) in [10] and 3.98% (inactive) in [11]. The figures for the Potency in experiment [14] and in [15] were 44.7 µM (active) and 39.8 µM (active), respectively.

Take `CCCCOCCOCCO`: the outcome in experiment [2], in [5] and in experiment [17] was inactive. Besides, the Potency result in experiment [3], in experiment [4], in experiment [18], in experiment [7], in [13] and in experiment [15] was “inactive” throughout. For the same molecule, the max response in experiment [6] was -10.9%; in experiment [8], 1.46%; in experiment [9] it was -25.6% (inactive); in [12] it was -0.568% (inactive); in experiment [20] it was 3.56% (inactive); in experiment [14], -12.6% (inactive). For the same molecule, in [16], the max response was -2.42% (inactive). The activation in experiment [19] is 0.276% (inactive); in experiment [10] it was -0.601% (inactive); in [11], 0.311% (inactive).

With `O=C(Cl)c1ccc(C(=O)Cl)cc1`, the max response was -9.41% in [1]; -3.06% in [6]; -14.3% in experiment [8]; 2.6% (inactive) in [9]; -0.543% (inactive) in experiment [12]; -8.12% (inactive) in experiment [20]. The max response is -8.26% (inactive) in [14] and -1.54% (inactive) in experiment [16]. Besides, the Potency result in experiment [4], in experiment [18], in [7], in experiment [13] and in experiment [15] was “inactive” in each case. In addition, the result in experiment [5] and in experiment [17] was inactive. Moreover, the activation in experiment [19] is -0.615% (inactive); in experiment [11], -0.806% (inactive).

On to `CC1(C)CC(OC(=O)CCCCCCCCC(=O)OC2CC(C)(C)NC(C)(C)C2)CC(C)(C)N1`, for which the max response in [1] was 5.94%; in experiment [6] it was -2.95%; in experiment [8] it was 5.99%; in experiment [12] it was -4.12% (inactive); in [20], -3.17% (inactive); in [14], -10.1% (inactive). Further, the max response in experiment [16] is -0.828% (inactive). For the same molecule, the outcome in experiment [2], in experiment [5] and in experiment [17] was inactive. Moreover, the Potency entry in experiment [4], in [18], in experiment [7], in experiment [13] and in [15] was “inactive” throughout. Further, the activation was -2.75% (inactive) in [19], 2.54% (inactive) in experiment [10] and 0.228% (inactive) in experiment [11].

For `CCc1c(C(=O)O)c(=O)cnn1-c1ccc(Cl)cc1`, the max response was 48.3% in [1]; -1.3% in [8]; 7.37% (inactive) in [9]; 3.7% (inactive) in experiment [12]; -3.97% (inactive) in [20]; -15.5% (inactive) in experiment [14]. In addition, the max response in experiment [16] is -1.29% (inactive). Besides, the result in experiment [2], in [5] and in [17] was inactive. For the same molecule, the Potency entry in experiment [3], in [4], in experiment [7] and in [15] was “inactive” each time. Further, the activation was -0.428% (inactive) in experiment [10] and 0.0279% (inactive) in [11].

For the molecule `CCCCCCc1ccc(N)cc1`, the max response in experiment [1] was 65.6%; in experiment [8] it was -5.49%; in [9] it was -10.1% (inactive); in experiment [20] it was -14.6% (inactive); in experiment [14], -16% (inactive); in experiment [16] it was -2.28% (inactive). Further, the result in [2], in [5] and in experiment [17] was inactive. In addition, the Potency entry in [3], in [4], in [7], in [13] and in [15] was “inactive” in each case. The values for the activation in experiment [19], in [10] and in experiment [11] were 0.412% (inactive), 0.791% (inactive) and 2.42% (inactive), respectively.
